Data from PubChem BioAssay (EPA / NIEHS).
Calls of active or inactive are those of the source. The calls were made as follows: active = hit-call score of the fitted dose curve at least 0.9, where 1 is the maximum; inactive = score below 0.9.

Read-out: Vascular endothelial growth factor receptor 2 (Homo sapiens) (UniProt P35968)
Assay: BSK_4H_VEGFRII: BioMAP Diversity Plus: 4H Assay for Vascular endothelial growth factor receptor 2 (VEGFR2) Biomarker Activity (AID 2283031);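 as to AC50: cell-surface VEGFR2 protein level quantified by ELISA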
Settings: primary human endothelial cells (HUVEC); actives raise or lower the signal
Outline: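 In this multiplexed HUVEC system, biomarker ELISA was performed after 24 h chemical exposure. Parallel SRB staining (TCA fixation, 560 nm) tracked cytotoxicity; DMSO served as baseline.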

Q: For `CC1(C)C(C=C(Cl)Cl)C1C(=O)OCc1cccc(Oc2ccccc2)c1` (configuration not stated), which outcome is on record?
A: The outcome was “inactive”.

Q: `CCN(Cc1c(F)cccc1Cl)c1c([N+](=O)[O-])cc(C(F)(F)F)cc1[N+](=O)[O-]` was tested. Which outcome did it give?
A: The outcome was “inactive”.

Q: Which outcome does the source give for `CCCN(CCC)C(=O)SCC` here?
A: Its outcome is “inactive”.

Q: For `CCCCOC(=O)[C@@H](C)Oc1ccc(Oc2ccc(C(F)(F)F)cn2)cc1`, which outcome is on record?
A: The outcome was “inactive”.

Q: For `c1ccc2[nH]c(-c3cscn3)nc2c1`, which outcome is on record?
A: Its outcome is “inactive”.

Q: How did the outcome turn out when `COC(=O)c1ccccc1S(=O)(=O)NC(=O)Nc1nc(OC(F)F)cc(OC(F)F)n1` was run?
A: The outcome was “inactive”.

Q: How did the outcome turn out when `CCCCCOC(=O)COc1cc(N2C(=O)C3=C(CCCC3)C2=O)c(F)cc1Cl` was run?
A: The outcome was “inactive”.

Q: `O=C(O)c1ccccc1` was tested. Which outcome did it give?
A: The outcome was “inactive”.

Q: How did the AC50 turn out when `CCCCCCC(C)OC(=O)COc1nc(F)c(Cl)c(N)c1Cl` (configuration not stated) was run?
A: The AC50 was 31.9 µM (active).

Q: With `COC(=O)c1ccccc1C(=O)O` as the molecule, how does the outcome read?
A: Its outcome is “inactive”.

Q: With `CCCOC(=O)NCCCN(C)C` as the molecule, how does the outcome read?
A: Its outcome is “inactive”.

Q: `CCOC(=O)C(C)Oc1ccc(Oc2nc3ccc(Cl)cc3o2)cc1` (configuration not stated) was tested. Which outcome did it give?
A: Its outcome is “inactive”.

Q: With `C[C@]12CC[C@@H]3c4ccc(O)cc4C[C@@H](CCCCCCCCCS(=O)CCCC(F)(F)C(F)(F)F)[C@H]3[C@@H]1CC[C@@H]2O` (some centres not stated) as the molecule, how does the outcome read?
A: The outcome was “inactive”.

Q: Which outcome does the source give for `COC(=O)c1ccc(CNS(C)(=O)=O)cc1S(=O)(=O)NC(=O)Nc1nc(OC)cc(OC)n1` here?
A: Its outcome is “inactive”.

Q: How did the outcome turn out when `COC(=O)c1cccc(C)c1S(=O)(=O)NC(=O)Nc1nc(OCC(F)(F)F)nc(N(C)C)n1` was run?
A: The outcome was “inactive”.

Q: How did the outcome turn out when `CCOC(=O)c1ccc(O)cc1` was run?
A: The outcome was “inactive”.

Q: With `CCCCC(CC)COC(=O)c1ccccc1C(=O)O` (configuration not stated) as the molecule, how does the outcome read?
A: Its outcome is “inactive”.

Q: How did the outcome turn out when `C=CCOC(Cn1ccnc1)c1ccc(Cl)cc1Cl` (configuration not stated) was run?
A: The outcome was “inactive”.

Q: `O=C(c1ccccc1)C1CCCCC1` was tested. Which outcome did it give?
A: Its outcome is “inactive”.

Q: Which outcome does the source give for `CCOC(=O)COc1cc(-n2ncc(C(F)(F)F)c(C)c2=O)c(F)cc1Cl` here?
A: Its outcome is “inactive”.

Q: `O=C(Nc1ccc([N+](=O)[O-])cc1Cl)c1cc(Cl)ccc1O` was tested. Which outcome did it give?
A: The outcome was “inactive”.

Q: How did the outcome turn out when `CCN(CC)C(=O)c1cccc(C)c1` was run?
A: Its outcome is “inactive”.

Q: With `C#CCOC(=O)[C@@H](C)Oc1ccc(Oc2ncc(Cl)cc2F)cc1` as the molecule, how does the outcome read?
A: Its outcome is “inactive”.

Q: Which AC50 does the source give for `CC(C)CCCCCCc1ccc(O)cc1` here?
A: Its AC50 is 5.29 µM (active).

Q: `COC(=O)c1c(Cl)nn(C)c1S(=O)(=O)NC(=O)Nc1nc(OC)cc(OC)n1` was tested. Which outcome did it give?
A: Its outcome is “inactive”.

Q: `CC(=O)S[C@@H]1CC2=CC(=O)CC[C@]2(C)[C@H]2CC[C@@]3(C)[C@@H](CC[C@@]34CCC(=O)O4)[C@H]12` was tested. Which outcome did it give?
A: Its outcome is “inactive”.

Q: How did the outcome turn out when `O=C(O)C1(C(=O)Nc2ccc(Cl)cc2Cl)CC1` was run?
A: The outcome was “inactive”.

Read-out: Human Leukocyte Antigen - DR isotype (HLADR), HLA-DRA (gene 3122)
Assay: BSK_BE3C_HLADR: BioMAP Diversity Plus: BE3C Assay for Human Leukocyte Antigen - DR isotype (HLADR) Biomarker Activity (AID 2283032)
Settings: primary human bronchial epithelial cells; actives raise or lower the signal
Outline: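 Signal came from an ELISA for HLA-DR in human bronchial epithelial primary cells harvested 24 h after treatment; gain- and loss-of-signal fitting used DMSO controls as reference.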

Q: Which outcome does the source give for `CC1(C)C(C=C(Cl)Cl)C1C(=O)OCc1cccc(Oc2ccccc2)c1` (configuration not stated) here?
A: Its outcome is “inactive”.

Q: `CCN(Cc1c(F)cccc1Cl)c1c([N+](=O)[O-])cc(C(F)(F)F)cc1[N+](=O)[O-]` was tested. Which outcome did it give?
A: Its outcome is “inactive”.

Q: How did the outcome turn out when `COCCO` was run?
A: The outcome was “inactive”.

Q: For `COc1c(Cl)ccc(Cl)c1C(=O)O`, which outcome is on record?
A: Its outcome is “inactive”.

Q: Which outcome does the source give for `CCCN(CCC)C(=O)SCC` here?
A: Its outcome is “inactive”.

Q: `CCCCOC(=O)[C@@H](C)Oc1ccc(Oc2ccc(C(F)(F)F)cn2)cc1` was tested. Which outcome did it give?
A: Its outcome is “inactive”.

Q: `c1ccc2[nH]c(-c3cscn3)nc2c1` was tested. Which outcome did it give?
A: Its outcome is “inactive”.

Q: Which outcome does the source give for `COC(=O)c1ccccc1S(=O)(=O)NC(=O)Nc1nc(OC(F)F)cc(OC(F)F)n1` here?
A: Its outcome is “inactive”.

Q: With `CCCCCOC(=O)COc1cc(N2C(=O)C3=C(CCCC3)C2=O)c(F)cc1Cl` as the molecule, how does the outcome read?
A: The outcome was “inactive”.

Q: `O=C(O)c1ccccc1` was tested. Which outcome did it give?
A: The outcome was “inactive”.

Q: With `CCCCCCC(C)OC(=O)COc1nc(F)c(Cl)c(N)c1Cl` (configuration not stated) as the molecule, how does the outcome read?
A: The outcome was “inactive”.

Q: With `COC(=O)c1ccccc1C(=O)O` as the molecule, how does the outcome read?
A: The outcome was “inactive”.

Q: `CCCOC(=O)NCCCN(C)C` was tested. Which AC50 did it give?
A: The AC50 was 4.29 µM (active).

Q: `CC(=O)[C@H]1CC[C@H]2[C@@H]3CCC4=CC(=O)CC[C@]4(C)[C@H]3CC[C@]12C` was tested. Which outcome did it give?
A: The outcome was “inactive”.

Q: With `CCOC(=O)C(C)Oc1ccc(Oc2nc3ccc(Cl)cc3o2)cc1` (configuration not stated) as the molecule, how does the AC50 read?
A: The AC50 was 20 µM (active).

Q: `C[C@]12CC[C@@H]3c4ccc(O)cc4C[C@@H](CCCCCCCCCS(=O)CCCC(F)(F)C(F)(F)F)[C@H]3[C@@H]1CC[C@@H]2O` (some centres not stated) was tested. Which outcome did it give?
A: Its outcome is “inactive”.

Q: Which outcome does the source give for `COC(=O)c1ccc(CNS(C)(=O)=O)cc1S(=O)(=O)NC(=O)Nc1nc(OC)cc(OC)n1` here?
A: The outcome was “inactive”.

Q: With `COC(=O)c1cccc(C)c1S(=O)(=O)NC(=O)Nc1nc(OCC(F)(F)F)nc(N(C)C)n1` as the molecule, how does the outcome read?
A: The outcome was “inactive”.

Q: How did the outcome turn out when `CCOC(=O)c1ccc(O)cc1` was run?
A: Its outcome is “inactive”.

Q: With `CCCCC(CC)COC(=O)c1ccccc1C(=O)O` (configuration not stated) as the molecule, how does the outcome read?
A: Its outcome is “inactive”.

Q: For `C=CCOC(Cn1ccnc1)c1ccc(Cl)cc1Cl` (configuration not stated), which outcome is on record?
A: The outcome was “inactive”.

Q: How did the outcome turn out when `O=C(c1ccccc1)C1CCCCC1` was run?
A: The outcome was “inactive”.

Q: How did the outcome turn out when `CCOC(=O)COc1cc(-n2ncc(C(F)(F)F)c(C)c2=O)c(F)cc1Cl` was run?
A: The outcome was “inactive”.

Q: With `O=C(Nc1ccc([N+](=O)[O-])cc1Cl)c1cc(Cl)ccc1O` as the molecule, how does the AC50 read?
A: Its AC50 is 0.148 µM (active).

Q: With `CCN(CC)C(=O)c1cccc(C)c1` as the molecule, how does the outcome read?
A: The outcome was “inactive”.

Q: `C#CCOC(=O)[C@@H](C)Oc1ccc(Oc2ncc(Cl)cc2F)cc1` was tested. Which outcome did it give?
A: Its outcome is “inactive”.

Q: `CC(C)CCCCCCc1ccc(O)cc1` was tested. Which AC50 did it give?
A: The AC50 was 26.2 µM (active).

Q: Which outcome does the source give for `COC(=O)c1c(Cl)nn(C)c1S(=O)(=O)NC(=O)Nc1nc(OC)cc(OC)n1` here?
A: The outcome was “inactive”.

Q: `CC(=O)S[C@@H]1CC2=CC(=O)CC[C@]2(C)[C@H]2CC[C@@]3(C)[C@@H](CC[C@@]34CCC(=O)O4)[C@H]12` was tested. Which outcome did it give?
A: Its outcome is “inactive”.

Q: For `O=C(O)C1(C(=O)Nc2ccc(Cl)cc2Cl)CC1`, which AC50 is on record?
A: The AC50 was 10.7 µM (active).
